Rows were chosen to be rich in hits. Some 6.6% of all compounds tested hit in one or more screens of this group.
RGS4 inh: inhibitors of human regulator of G protein signaling 4; Transcreener GDP fluorescence polarization, RGS4-accelerated GTP hydrolysis; Potency, µM (series often up to 114 µM), for inactives: at the top dose activity change, negative = inhibition, actives largely listed as inhibitors; hit rate 0.039% among 390,000; AID 504845; also: % is scaled to controls: 0 for no effect and ±100 for the full control effect; nearly all actives have a fitted effect of over 75% in size
Target sequence (P49798 whole entry, looked up): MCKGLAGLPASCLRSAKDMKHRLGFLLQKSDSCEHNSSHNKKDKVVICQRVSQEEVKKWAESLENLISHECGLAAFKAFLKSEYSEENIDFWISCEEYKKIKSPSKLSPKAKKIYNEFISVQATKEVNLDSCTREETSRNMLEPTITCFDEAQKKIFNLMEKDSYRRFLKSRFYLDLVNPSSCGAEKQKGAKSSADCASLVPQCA
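MLSMR compounds (23 nl, pin-transferred) preincubated 10 min at room temperature with a 500nM (2x) first reagent, then RGS4 at 900nM (2x) plus Transcreener GDP mix added; fluorescence polarization (620/688 nm) read before and after 90 min at 30 °C.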
PTAP TSG101 blk: blocks PTAP/TSG101 interaction to inhibit HIV-1 budding. Q99816. Potency, µM (top dose mostly 115 µM), for inactives: top-dose activity change, negative = inhibition, hits mostly inhibitors. 340,000 tested, under 10 active. Fluorescence polarization, FITC-PTAP peptide / Tsg101 binding. AID 493005; active = well fitted inhibition curve with a large enough effect in the main read-out, with a control signal flat, not every such curve was filed as active; inconclusive = small, poorly fitted or top-dose-only effect, or effect the other way, or a change in a side signal; inactive = no such curve, though single readings can be large or run the other way; also: % of control where 0% means no effect
Target sequence (Q99816 whole entry, looked up): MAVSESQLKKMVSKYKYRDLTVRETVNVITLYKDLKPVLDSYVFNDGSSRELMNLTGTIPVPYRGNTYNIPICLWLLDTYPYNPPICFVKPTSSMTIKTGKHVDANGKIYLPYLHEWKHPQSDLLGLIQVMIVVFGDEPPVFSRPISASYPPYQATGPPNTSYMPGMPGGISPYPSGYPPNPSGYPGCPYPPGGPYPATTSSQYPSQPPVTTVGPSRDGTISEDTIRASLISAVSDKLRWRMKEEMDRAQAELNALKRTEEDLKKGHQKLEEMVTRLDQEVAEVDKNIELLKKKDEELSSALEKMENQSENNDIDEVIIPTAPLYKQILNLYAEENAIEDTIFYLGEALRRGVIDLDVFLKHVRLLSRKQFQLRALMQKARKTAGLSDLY
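Fluorescence anisotropy tracks displacement of a FITC-tagged PTAP peptide (50 nM) from the Tsg101 binding domain (10 uM), following a 20 min room-temperature incubation at pH 7.5.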
MCF10A rerep: induces DNA re-replication in MCF 10a normal breast cells | MCF 10A DNA re-replication, Hoechst nuclear intensity, 48 h | hit rate 2.9% among 350,000 | Potency, µM (series often up to 46.1 µM), inactives show top-dose activity, positive = re-replication, most hits filed as activators | AID 624296; also: % of control where 0% means no effect; nearly all actives have a fitted effect of over 50% in size
KB-3-1 tox: kills parental KB-3-1 adenocarcinoma cells; KB-3-1 viability, CellTiter-Glo ATP luminescence, 72 h; hit rate 1.4% among 400,000; AID 1347075; Potency, µM (doses to about 46.1 µM), actives largely listed as cytotoxic; also: % is scaled to controls: 0 for no effect and ±100 for the full control effect; nearly all actives have a fitted effect of over 60% in size
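KB-3-1 cells, DMEM (no phenol red) + 10% FBS; compound by pin transfer, 72 h, 37 °C. Readout: CellTiter-Glo luminescence after 10 min. Data normalized, curve-fitted.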
SW480 rerep: DNA re-replication induction in SW480 cells | SW480 DNA re-replication, Hoechst DNA content imaging, 48 h | Potency, µM (highest dose often 46.1 µM), for the others: at the top dose re-replication activation, usual class: activators | hit rate 1.8% among 340,000 | AID 624297; also: % of control where 0% means no effect; nearly all actives have a fitted effect of over 55% in size
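Image-based read-out: total Hoechst fluorescence of nuclei (405 nm excitation, 500-530 nm emission), with hits raising the fraction of high-intensity nuclei. SW480 colon cells incubated 48 hr with compounds at 37 C.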
KB-V1 MDR tox: kills drug-selected multidrug resistant KB-V1 cells | KB-V1 MDR cells viability, CellTiter-Glo, 72 h | Potency, µM (series often up to 46.1 µM), actives largely listed as cytotoxic | hit rate 3.4% among 400,000; also: % is scaled to controls: 0 for no effect and ±100 for the full control effect; nearly all actives have a fitted effect of over 60% in size
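In this primary screen, KB-V1 cells overexpressing P-gp are incubated with library compounds (lowest to highest concentration) for 72 h at 37 degrees C before a luminescent ATP viability read.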
* = called active by the depositor; i = inactive; ? = inconclusive; / = no result shown; ! = not active in a repeat; [ ] = another dose, or the depositor's remark. Unless noted, calls follow the shape of the dose curve; as a rule, active = well fitted curve in the direction sought with a large enough effect; inconclusive = small, poorly fitted or top-dose-only effect, or another doubt; inactive = no such curve, though single readings can be large; an effect the other way counts as inactive or inconclusive. Potency is read from the fitted curve at half-maximal effect.

SMILES | RGS4 inh | PTAP TSG101 blk | MCF10A rerep | KB-3-1 tox | SW480 rerep | KB-V1 MDR tox
COCCN1CCN(C(=O)c2ccc3nc(Cc4ccc(OC)c(OC)c4)oc3c2)CC1 | 44% | -2% | 17% | 4.6µM* | ? | ?
Cc1ccc(Cn2c(=N)c(C(=O)NCc3ccco3)cc3c(=O)n4ccccc4nc32)cc1 | ? | -1% | 11µM* | ? | 3.5µM* | i
Cc1occc1C(=O)N=Nc1c(O)n(C)c2ccccc12 | -23% | 1% | -3% | i | ? | i
Cc1cccc2nc(-c3cccnc3)c(Nc3ccccc3)n12 | 2% | 0% | -8% | ? | 3% | 18µM*
O=C1CC(/C=C/c2ccncc2)=Nc2ccccc2N1 | 5% | -4% | ? | ? | 16µM* | ?
Cn1nnnc1SCC1=C(C(=O)O)N2C(=O)C(NC(=O)Cn3nc(C(F)F)cc3C3CC3)C2SC1 (centres undefined) | -21% | -3% | 0.58µM* | i | 2% | ?
CCc1cc(/C=C/c2ccnc3ccccc23)ccc1N(C)C | / | / | / | 6.5µM* | / | ?
CC1CCCCN1C(=O)CSc1nnc(-c2cccnc2)n1C1CCCCC1 (centres undefined) | 26% | -8% | 0% | i | -1% | 15µM*
O=C1c2c(Br)c(Br)c(Br)c(Br)c2C(=O)N1c1ccccn1 | 23% | -3% | 0.65µM* | i | -22% | i
CCOC(=O)N1CCC(NC(=O)c2c(C)nn(-c3ccc(C)cc3)c2-n2cccc2)CC1 | -5% | / | / | ? | / | 7.3µM*
CCOC(=O)c1nnc(-c2ccc(C)cc2)nc1Sc1ccccc1Cl | 13% | 0% | 7.3µM* | ? | -4% | i
Cc1c(C)n(CCCN(C)C)c2ncnc(Nc3ccccc3)c12 | -13% | -4% | ? | i | -21% | i
O=C(/C=C/c1cccs1)Nc1nccs1 | 12% | 0% | ? | i | 3% | i
O=C(NC1CC1)c1ccc2nc(-c3ccco3)c(-c3ccco3)nc2c1 | ? | / | / | i | / | i
COc1ccccc1-c1ccc2c(c1)C(C)(Cc1cc(Cl)ccc1C(F)(F)F)C(=O)N2 (centres undefined) | / | / | / | ? | / | 21µM*
COc1ccc(NC(=S)NNC(=O)c2nnn(-c3ccccc3)c2C)cc1 | ? | 0% | -66% | i | 4.1µM* | 18µM*
COc1ccc2c(c1)C(C)=CC(C)(C)N2S(=O)(=O)c1ccc(Br)cc1 | 4% | 2% | ? | 4.1µM* | 18µM* | 3.3µM*
CC(C)Oc1ccc(CNC(=O)CCCn2c(=O)c3cccn3c3cccnc32)cc1 | -13% | / | / | / | / | /
Cn1nnnc1SCCCNCc1cc(Br)ccc1OCc1ccccc1F | 9% | / | / | i | / | i
CC1CN(Cc2ccccc2)c2ccccc2NC1=S (centres undefined) | 5% | -3% | 41% | ? | 2% | 21µM*
CCOc1ccc(NC(=O)C(=O)NCC(c2cccnc2)N2CCc3ccccc32)cc1 (centres undefined) | -10% | / | / | ? | / | 18µM*
COC(=O)C1=C(C)N(CC2CC2)C(=NCc2cccc(C(F)(F)F)c2)N[C@H]1c1ccccc1 | 0% | 0% | ? | i | -4% | i
Nc1c(C(=O)NCc2ccc(Cl)cc2)sc2nc3c(c(C(F)(F)F)c12)CCC3 | 6% | / | 4% | i | ? | 15µM*
C#Cc1ccc([C@H]2C=C(C(=O)N3CCN(Cc4ccc5c(c4)OCO5)CC3)O[C@@H](OCc3ccc(CO)cc3)C2)cc1 | 6% | -5% | 26µM* | i | ? | i
O=C(c1cnn2c(C(F)(F)F)cc(-c3ccc4c(c3)OCO4)nc12)N1CCCC1 | -34% | -4% | ? | i | -16% | i
SMILES | RGS4 inh | PTAP TSG101 blk | MCF10A rerep | KB-3-1 tox | SW480 rerep | KB-V1 MDR tox
COc1ccc(-c2ccc3c(N)c(C(=O)c4cccc(OC)c4)sc3n2)cc1 | -29% | -2% | 21µM* | ? | ? | i
O=C(COc1ccccc1-c1nc(-c2ccccc2)no1)Nc1ccc([N+](=O)[O-])cc1 | -24% | / | / | i | / | i
COC(=O)[C@@]12C[C@@H](CC(=O)NCCCCc3ccccc3)C(=O)N(Cc3cccc4ccccc34)C1=CCC(C)(C)C2 | / | / | / | ? | / | 18µM*
COc1ccc(C2CC(C(C)(C)C)=NN2c2ccc(S(N)(=O)=O)cc2)cc1 (centres undefined) | 7% | -9% | 12% | i | -15% | i
Nc1c(C(=O)Nc2ccc3c(c2)OCCO3)nnn1Cc1ccc(F)cc1 | 22% | -1% | 2% | i | -159% | i
Cc1ccc(-c2nnn3c2nc(NCC(C)c2ccccc2)c2ccccc23)cc1 (centres undefined) | 5% | / | / | i | / | i
Cc1ccc(CNS(=O)(=O)c2ccc(-c3cnc(C4CC4)o3)cc2)cc1 | -1% | -1% | 13% | i | 2% | i
CCOc1ccc(Nc2oc(/C=C/c3cccc(OC)c3)nc2C#N)cc1 | 22% | / | / | i | / | i
Cn1c(=O)c2c(ncn2CC(=O)Nc2nc(-c3ccccc3Cl)cs2)n(C)c1=O | -21% | -6% | 14% | ? | 5% | 21µM*
CCn1c2ccc(OC)cc2c2nc3ccccc3nc21 | 12% | -3% | -2% | i | -4% | i
COC(=O)C1C(=O)C=C(Nc2ccc(F)cc2)CC1c1ccc(OC)cc1 (centres undefined) | -15% | -1% | 2% | i | -5% | i
CN(C)c1ccc(/C=C/c2ccc3ccccc3[n+]2C)cc1 | -19% | 8% | ? | 0.33µM*! | 2.3µM* | ?
O=C1c2ccccc2C(=Cc2cccnc2)c2ccccc21 | / | / | / | i | / | i
CC(C)CC1NC(=S)N(Cc2ccccc2)C1=O (centres undefined) | 4% | -4% | ? | ? | ? | 21µM*
Nc1nn(-c2ccccc2)nc1C(=O)OCc1ccccc1Br | 16% | / | / | i | / | i
COc1ccc(Cl)cc1N=C1NC(=O)CC(C(=O)Nc2ccccc2C(F)(F)F)S1 (centres undefined) | 15% | / | / | i | / | ?
Nc1ccc(/C=C/C(=O)c2ccco2)cc1 | 2% | 25% | 18% | i | 2% | i
COc1cccc(OCc2cc(C3Nc4ccccc4C(=O)N3c3ccccc3)ccc2OC)c1 (centres undefined) | -23% | / | / | ? | / | i
COC(=O)c1ccccc1NC(=O)Cn1nc(C)c2nn(-c3ccc(Cl)cc3)c(C)c2c1=O | 32% | / | / | / | / | /
CCCOc1ccc(NC(=O)C2CC(=O)N/C(=N/N=C(\C)CCc3ccc4c(c3)OCO4)S2)cc1 (centres undefined) | -4% | 0% | ? | i | -11% | i
CCOc1ccc(NS(=O)(=O)c2cc(NC(=O)c3ccc(C)cc3)ccc2Cl)cc1 | 5% | -1% | 2.1µM* | ? | 4.6µM* | 0.82µM*
CC(=O)c1cccc(NC(=S)NC(=O)c2cncc(Br)c2)c1 | -23% | -10% | -1% | ? | 5% | ?
CN(C(=O)CSc1nc2ccc(NC(=O)CCc3ccccc3)cc2s1)c1ccccc1 | -16% | / | / | ? | / | ?

Source: PubChem (National Center for Advancing Translational Sciences (NCATS))
